# PINK1 expr mod = PINK1 expression modulation; PINK1 immunofluorescence, high-content cytometry, 24 h; 0.2% of 410,000 active; AID 624263; Potency, µM (highest dose often 76.6 µM), inactives show top-dose activation (PINK1 increase), hits mostly activators; active = well fitted activation curve with a large enough effect; inconclusive = small, poorly fitted or top-dose-only effect; cell line not stated here; note: % of control where 0% means no effect; nearly all actives have a fitted effect of over 65% in size
#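 Stable cell line treated 24 h with compounds at 5 concentrations (CCCP controls), then fixed and immunostained for PINK1 plus nuclear and cell stains; PINK1 immunofluorescence quantified by laser-scanning microplate cytometry.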
# KB-V1 cytotox = kills drug-selected multidrug resistant KB-V1 cells; 3.4% of 400,000 active; Potency, µM (top dose mostly 46.1 µM), hits mostly cytotoxic; KB-V1 MDR cells viability, CellTiter-Glo, 72 h; AID 1347076; note: % is set by controls: 0 for no effect and ±100 for the full control effect; nearly all actives have a fitted effect of over 60% in size
#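 Readout: CellTiter-Glo luminescence, 10 min after addition. Cells: KB-V1 MDR subline, 72 h at 37 degrees C with compound. Analysis: corrected, normalized data fitted to concentration-effect curves.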
# MCF10A rerep = DNA re-replication induction in MCF 10a cells; MCF 10A DNA re-replication, Hoechst nuclear intensity, 48 h; Potency, µM (titrated, usually from 46.1 µM), for the others: top-dose activity, positive = re-replication, hits mostly activators; 2.9% of 350,000 active; AID 624296; note: % of control where 0% means no effect; nearly all actives have a fitted effect of over 50% in size
# KB-3-1 cytotox = KB-3-1 parental cell cytotoxicity; Potency, µM (highest dose often 46.1 µM), actives largely listed as cytotoxic; AID 1347075; 1.4% of 400,000 active; KB-3-1 viability, CellTiter-Glo ATP luminescence, 72 h; note: % is set by controls: 0 for no effect and ±100 for the full control effect; nearly all actives have a fitted effect of over 60% in size
#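 Screening of KB-3-1 cells (DMEM, 10% FBS, phenol-red free) ran from lowest to highest compound concentration; after 72 h at 37 °C viability was read luminescently and curves fitted.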
# SW480 rerep = inducers of DNA re-replication in SW480 colon cancer cells. 1.8% of 340,000 active. AID 624297. SW480 DNA re-replication, Hoechst DNA content imaging, 48 h. Potency, µM (titrated, usually from 46.1 µM), for the others: at the highest dose re-replication activation, hits mostly activators; note: % of control where 0% means no effect; nearly all actives have a fitted effect of over 55% in size
#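 SW480 cells exposed to compounds for 48 hr at 37 C, 5% CO2, then Hoechst-stained 40 min. Nuclear DNA content imaged by fluorescence scanning (405 nm excitation, 500-530 nm emission); re-replication scored as increased high-intensity nuclei.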
# * marks the source's active call; other numbers are inactive results; i = inactive; ? = inconclusive; / = no result given; [ ] = dose if it differs, or a comment. A selection: hits, their analogues and other compounds. The true share with any hit is near 6.7%. Unless noted, calls come from the whole dose curve; as a rule, active = well fitted curve in the direction sought with a large enough effect; inconclusive = small, poorly fitted or top-dose-only effect, or another doubt; inactive = no such curve, though single readings can be large; an effect the other way counts as inactive or inconclusive. Potency is the fitted concentration of half-maximal effect.
SMILES,PINK1 expr mod,KB-V1 cytotox,MCF10A rerep,KB-3-1 cytotox,SW480 rerep
c1ccc(N2CC3(CCNCC3)C2)nc1,-1%,/,/,/,/
COc1ccc(OC)c(CN2CCN(C(=O)COc3cccc(C)c3)CC2)c1,-1%,i,2%,i,0%
O=[N+]([O-])c1ccc(N2CCOCC2)c2cccnc12,-2%,i,4%,i,-5%
CC(=O)O[C@@]12CO[C@@H]1C[C@H](OC1OCC(O)C(O)C1O)[C@@]1(C)C(=O)[C@H](O)C3=C(C)[C@@H](OC(=O)[C@H](O)[C@@H](NC(=O)c4ccccc4)c4ccccc4)C[C@@](O)([C@@H](OC(=O)c4ccccc4)C12)C3(C)C (stereo partly specified),9%,i,0.58µM*,1µM*,5.8µM*
O=C1CC23c4ccccc4N4C(=O)CC5OCC=C6CN1C2CC6C5C43 (stereo unspecified),-4%,15µM*,1%,i,0%
CCOC(=O)[C@]12Cc3c(cc(OC)c(OC)c3OC)[C@H]1N(C(C)C)C(=O)c1cc(OC)ccc12,-1%,2.6µM*,/,4.1µM*,/
CC(C)C(NC(=O)C(C(C)C)N(C)C)C(=O)N(C)C(C(=O)N1CCCC1C(=O)N1CCCC1C(=O)NCc1ccccc1)C(C)C (stereo unspecified),6%,21µM*,?,?,?
COC(=O)[C@@]1(C)CC[C@]2(C)CC[C@@]3(C)C(=CC(=O)C4[C@@]5(C)CC[C@H](O)C(C)(C)[C@@H]5CC[C@]43C)[C@H]2C1 (stereo partly specified),-1%,?,2%,i,-72%
N#Cc1cc2c(nc1SCC(=O)Nc1cccc(C(F)(F)F)c1)C1CCN2CC1,3%,9.2µM*,/,?,/
COc1ccccc1N1CCN(CCc2c[nH]c3cc4c(cc23)OCO4)CC1,-1%,18µM*,17%,i,13%
O=C(Nc1cc[c]([Sb](=[O])([OH])[OH])cc1)c1ccccc1,-1%,i,/,i,/
NCC[C@H](O)C(=O)N[C@H]1C[C@@H](N)[C@@H](O[C@H]2O[C@@H](CN)[C@@H](O)[C@@H](O)[C@@H]2N)[C@@H](O[C@H]2O[C@@H](CO)[C@@H](O)[C@@H]2O)[C@@H]1O,/,/,1%[20.6 µM],/,0%[20.6 µM]
COCCCn1c(N)c(C(=O)Nc2ccccc2)c2nc3ccccc3nc21,1%,i,?,?,21µM*
O=C(Nc1cccc(C(F)(F)F)c1)c1cccn(Cc2ccc3c(c2)OC(F)(F)O3)c1=O,15%,i,?,i,-2%
CCOC(=O)c1ccc(NC(=O)CSc2nc3c(cc2C#N)N2CCC3CC2)cc1,-2%,?,/,i,/
COc1ccc(OC)c(CCNCc2c(C(=O)O)c(C)n(Cc3ccc(F)cc3Cl)c2C)c1,2%,/,/,/,/
O=C(Oc1ccccc1)N1CCC2(CC1)CN(Cc1ccncc1)C2,0%,/,/,/,/
CC(C)N1CC=C(c2c[nH]c3ccccc23)CC1,1%,i,41%,2.1µM*,12%
Cc1ccc(-c2cc(-c3ccc(C)cc3)[n+](C)o2)cc1,27%,i,-48%,2.9µM*,-697%
CCCCn1c(O)c(C(=O)/C=C/c2c[nH]c3ccccc23)c(=O)[nH]c1=O,-2%,i,18µM*,i,?
CC12CCC(=O)C=C1CCC1C2CCC2(C)C(O)CCC12 (stereo unspecified),0%,4.1µM*,11%,?,1%
CC1CC(O)[C@]2(O)[C@]13CC(=O)OC[C@@]2(C)[C@@](C)(O)C(=O)C3 (stereo partly specified),0%,/,/,/,/
CCOc1ccccc1NC(=O)c1cccn(Cc2ccccc2C)c1=O,-5%,?,/,i,/
CCOC(=O)[C@]12Cc3cc(Cl)ccc3[C@H]1N(C)C(=O)c1ccccc12,-1%,i,/,?,/
O=C(Cc1ccccc1)OCCN1CCOCC1,1%,i,4%,i,-1%
SMILES,PINK1 expr mod,KB-V1 cytotox,MCF10A rerep,KB-3-1 cytotox,SW480 rerep
O=C1NC2C(O)C(O)C(O)C(O)C2c2cc3c(c(O)c21)OCO3 (stereo unspecified),-7%,0.52µM*,14%,?,17%
O=C(c1ccc(C(F)(F)F)cc1)C1CCCN(C2CCSCC2)C1 (stereo unspecified),18%,?,-2%,i,5.2µM*
O=C1NC2C(=CC(O)C(O)C2O)c2cc3c(c(O)c21)OCO3 (stereo unspecified),-2%,?,?,0.1µM*,?
O=C1C=C(N2CC2)c2ccccc2C1=O,-1%,i,/,21µM*,/
CC1CN(C)C(C)(C)CC1(O)c1ccccc1 (stereo unspecified),1%[38.3 µM],i,16µM*,i,?
CC(=O)C1C(N2CC2)CC2C3CCC4=CC(=O)CCC4(C)C3CCC21C (stereo unspecified),8%,?,16µM*,?,?
N#Cc1ccc(/C=C/C(=O)O)cc1,0%,i,14%,i,-7%
Cn1c(O)c(C(=N)COc2ccccc2)c(=O)n(C)c1=O,?,i,-1%,i,-6%
O=C1NC(=O)N(Cc2ccccc2)C(=O)/C1=C\c1ccco1,6%,i,16%,i,12%
Oc1ccc2c3c1OC1c4oc5ccccc5c4C[C@@]4(O)[C@@H](C2)N(CC2CC2)CC[C@]314 (stereo partly specified),0%,?,4%,i,0.92µM*
COP(=O)(OC)c1nc(-c2cccc3ccccc23)oc1NCCc1ccccc1,-1%,?,21µM*,i,?

# Bioassay records deposited in PubChem BioAssay by National Center for Advancing Translational Sciences (NCATS).
